Laboratory results from PubChem BioAssay (NCI).
The panel holds about 79,000 compounds, 15% with a hit somewhere; the sample as a whole holds those more often. The source made the active and inactive calls. Cut-off read from the data, not from the text of the source: active = growth inhibition above about 70%; inactive = the rest.

How the values were obtained:
[1] = NCI Yeast Anticancer Drug Screen. Data for the rad50 strain (AID 155);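 note: 0% = growth of vehicle-only cultures of the same strain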; conditions: S. cerevisiae rad50 strain growth inhibition; at 50.0 µM; hits give high values
Method in brief: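 Genetically altered yeast (DNA repair pathway); compound treatment; growth inhibition vs vehicle ctrl.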

[2] = NCI Yeast Anticancer Drug Screen. Data for the mec2-1 strain (AID 157); conditions: S. cerevisiae mec2-1 strain, at 50.0 µM, hits give high values
Method in brief: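 Mutant yeast (mec2-1) grown with compound; growth inhibition relative to vehicle control reported.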

[3] = NCI Yeast Anticancer Drug Screen. Data for the sgs1 mgt1 strain (AID 161);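 note: 0% = growth of cultures given vehicle only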; conditions: S. cerevisiae sgs1 mgt1 strain, at 50.0 µM, hits give high values
Method in brief: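 Percent growth inhibition was derived by comparing compound-exposed mutant yeast with vehicle-exposed cultures. The strain carries alterations in DNA damage repair.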

[4] = NCI Yeast Anticancer Drug Screen. Data for the cln2 rad14 strain (AID 165);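 note: 0% = growth equal to vehicle treated cultures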; conditions: S. cerevisiae cln2 rad14 strain, at 50.0 µM, hits give high values
Method in brief: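 Readout is yeast growth inhibition versus vehicle-treated controls, using a strain with cln2 and rad14 alterations exposed to compound.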

[5] = NCI Yeast Anticancer Drug Screen. Data for the bub3 strain (AID 167); conditions: S. cerevisiae bub3 mutant strain, at 50.0 µM, hits give high values
Method in brief: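 Yeast carrying a defined mutation is treated with each compound, and growth is compared with that of vehicle-exposed cells to give inhibition.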

[6] = NCI Yeast Anticancer Drug Screen. Data for the mlh1 rad18 strain (AID 175); conditions: S. cerevisiae mlh1 rad18 strain growth inhibition; at 50.0 µM; hits give high values
Method in brief: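 Genetically defined yeast (DNA repair-deficient) exposed to compounds; growth inhibition determined relative to vehicle.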

Measured: growth inhibition

Cc1nc(-n2nc(-c3ccccc3)cc2-c2ccccc2)sc1C(=O)CC(=O)C(=O)Nc1ccc(Cl)c(Cl)c1
inactive: [1] 6.15% | [2] -5.55% | [3] 24.6% | [4] 13.8% | [5] 48.5% | [6] 24.8%

Cc1ccc(N=Nc2c(N)ccc3ccccc23)cc1
active: [1] 90.5% | [2] 87.2% | [3] 89.6% | [4] 84.2% | [5] 87% | [6] 86.5%

CCCC(O)C(=O)C(CCC)N(CC)CC (centres undefined)
inactive: [1] 2.5% | [2] -6.85% | [3] 6.65% | [4] 18.7% | [5] 11.1% | [6] -4.9%

Nc1nc(=O)n(C2OC(CO)C(O)C2Cl)cc1I (centres undefined)
inactive: [1] 10.4% | [2] -3.8% | [3] 1.1% | [4] -5.1% | [5] 7.8% | [6] -0.75%

O=C[c-]1[c-][c-][c-][c-]1.[Fe+2].[c-]1[c-][c-][cH-][c-]1
inactive: [1] 44% | [2] 58.5% | [3] 57.8% | [4] 49% | [5] 51.6% | [6] 14%

CN(C)C(=O)NNC(=O)N(C)C
inactive: [1] 1.75% | [2] 20.5% | [3] 12.8% | [4] -22.5% | [5] 6.85% | [6] -0.7%

O=C1OC(c2ccccc2)=N/C1=C\c1cccnc1
inactive: [1] 12.3% | [2] -3.25% | [3] 0% | [4] -10.3% | [5] -5.8% | [6] 13.1%

O=C(NNc1ccccc1)C1C2CC3OC(=O)C1C3C2 (centres undefined)
active: [2] 82.1% | [3] 77.6% | [5] 79.8%
inactive: [1] 54% | [4] 52.4% | [6] 68.5%

CC(=O)Nc1ccc2c([N+](=O)[O-])cccc2c1-c1c(NC(C)=O)ccc2c([N+](=O)[O-])cccc12
inactive: [1] 44.2% | [2] 10.8% | [3] 35.4% | [4] 10.8% | [5] 5.55% | [6] 30.4%

COC(=O)C1=C(C(=O)OC)SC(=C2c3ccsc3-c3sccc32)S1
inactive: [1] -31.3% | [2] -6.2% | [3] -7.45% | [4] 19% | [5] 1.3% | [6] -4.5%

O=c1[nH]c(=S)[nH]c2[nH]c(=S)ncc12
inactive: [1] -26.8% | [2] -43.1% | [3] -31.8% | [4] 1.9% | [5] -13.1% | [6] -15.1%

CS(=O)(=O)OCC1C2CCC(CC2)C1COS(C)(=O)=O (centres undefined)
inactive: [1] 4.5% | [2] 17.3% | [3] 10.2% | [4] -15.8% | [5] -13.2% | [6] -11.5%

COc1cc([N+](=O)[O-])ccc1N=Cc1cccs1
inactive: [1] 19.4% | [2] 22.8% | [3] 34% | [4] 0.25% | [5] 18.3% | [6] 27.9%

O=C1Cc2ccccc2NC(c2ccccc2)C1S(=O)(=O)c1ccccc1 (centres undefined)
inactive: [1] 7.05% | [2] 4.35% | [3] 9.3% | [4] -2.15% | [5] -0.05% | [6] 19.6%

Cc1ccc(SCc2cn(C3OC(CO)C(O)C3O)c(=O)[nH]c2=O)cc1 (centres undefined)
inactive: [1] 25.3% | [2] 20.4% | [3] 12.9% | [4] 22.6% | [5] -1.4% | [6] 12.2%

CCOC(C[N+](C)(C)C)OCC
inactive: [1] 9.7% | [2] -25.6% | [3] 2.4% | [4] 8% | [5] 30% | [6] 0.3%

Cc1ccc(C)c(NCc2ccccc2)c1
inactive: [1] 41.6% | [2] 20.1% | [3] 8.85% | [4] -16.9% | [5] 36.9% | [6] 24.3%

O=C(O)c1cnc2cc3c(cc2c1Nc1cccc(C(F)(F)F)c1)OCO3
inactive: [1] 29% | [2] -8.85% | [3] 5.15% | [4] 6.7% | [5] 29.4% | [6] 4.05%

CCOc1ccc2nc(NC(=O)CC(C)=O)sc2c1
inactive: [1] -17.6% | [2] -22% | [3] -4.3% | [4] 7.6% | [5] -17.9% | [6] 7.35%
